One test has as its target KLHL24. In words: pooled miR-30 sensor sort-seq; sequence = guide strand. The settings on record: shRNA.
In the case of TATTTTTCTATCTCCTACCTAA, the sensor-assay potency score (higher = more potent) came to 0.015.

For the sequence TTACAGGATCGTAGCACTCAGT, the sensor-assay potency score (higher = more potent) is -1.07.

Sequence TTTACCATTACACACAGACATA had a sensor-assay potency score (higher = more potent) of -1.69.

As to TGGATCATAAGATTGAACCTTA, the sensor-assay potency score (higher = more potent) stood at 0.374.

The sequence TTTTGTGACGCCATCTGCCTTT displayed a sensor-assay potency score (higher = more potent) of -0.286.

Take TTCAACTGGATCGTAACAGTAT: the sensor-assay potency score (higher = more potent) was -0.312.

Regarding TATGAATAGTCACACAGCCATG, the sensor-assay potency score (higher = more potent) was -1.71.

In a further test the target is KLHL5. The description is as above. The following applies: shRNA.
Consider TAGCACTGCAACACCGAACTGT, for which the sensor-assay potency score (higher = more potent) is 0.529.

Turning to TTCATTAAAAACTTACAGCATG, the sensor-assay potency score (higher = more potent) was -0.802.

The sequence TAACATGGGTCGTCTCTCTGGT displayed a sensor-assay potency score (higher = more potent) of 0.867.

As to TGTGTGATCACAATCCACCAGC, the sensor-assay potency score (higher = more potent) is -0.62.

In turn, TTTCTCTACATAAATTTGCATA displayed a sensor-assay potency score (higher = more potent) of -0.841.

Take TAAAATTACATCACACAACTGT: the sensor-assay potency score (higher = more potent) came to 0.596.

As to TAATGTCTGACTACTATTGGAA, the sensor-assay potency score (higher = more potent) was -0.622.

In turn, TATCTTTCCACACAGTCTGAGA yielded a sensor-assay potency score (higher = more potent) of -1.09.

The sequence TTTGACATCAGGCACTTTGTGC had a sensor-assay potency score (higher = more potent) of -0.672.

Turning to TTGACATCTGTGCACACAGTGT, the sensor-assay potency score (higher = more potent) is -0.886.

Turning to TATGCAAATCTGTACAACCTTG, the sensor-assay potency score (higher = more potent) is -0.563.

TTATTGTTGCTTTAAGTCCTTA gave a sensor-assay potency score (higher = more potent) of -0.543.

The target of another test is KLK5. The test is described as above. The settings on record: shRNA.
Take TTGATGGGTCTGACATCTTTAG: the sensor-assay potency score (higher = more potent) is -1.51.

TAGAGAGACACGGTCAGCCCAA: the sensor-assay potency score (higher = more potent) worked out at 0.0597.

Turning to TTGATGATGCGGCTGCTGCTGT, the sensor-assay potency score (higher = more potent) is -0.719.

With TCTCGGGTAAGCATCCTCGCAC, the sensor-assay potency score (higher = more potent) is -0.337.

Turning to TGAACATTCTCAACATCTCTGG, the sensor-assay potency score (higher = more potent) is -0.405.

For AACATTCTCAACATCTCTGGGA, the sensor-assay potency score (higher = more potent) is 0.475.

The sequence TTGGGCCTTAGCAACAGCGCGG showed a sensor-assay potency score (higher = more potent) of -0.877.

ACTCTGAAAACTTTCTTCCTGC had a sensor-assay potency score (higher = more potent) of -0.332.

With TTCGTGTAGACACCCGGTCTGT, the sensor-assay potency score (higher = more potent) is -0.664.

In turn, TTTTCTGACTTAGCACGCTGAT yielded a sensor-assay potency score (higher = more potent) of -0.837.

The sequence TTTCTGACTTAGCACGCTGATA had a sensor-assay potency score (higher = more potent) of -1.58.

The target of another test is KPRP. The description is as above. The settings on record: shRNA.
AATCTCAACAGGACACCTCTGT gave a sensor-assay potency score (higher = more potent) of 0.644.

In the case of TGGTCTTAGACTGACATTGAGC, the sensor-assay potency score (higher = more potent) is -1.69.

Turning to TAGACTGGCACTTCACCTGTGT, the sensor-assay potency score (higher = more potent) was 0.425.

For TTTCTGTATAACAAACTGGAGC, the sensor-assay potency score (higher = more potent) is -1.23.

The sequence TTGAACCACCACTTGGCTCTGG yielded a sensor-assay potency score (higher = more potent) of 0.211.

With TAGACTGACATTGAGCCTGGCC, the sensor-assay potency score (higher = more potent) came out at 0.158.

As to TTGTCGTGGTAGAGGACGCGGG, the sensor-assay potency score (higher = more potent) was -1.43.

Take TAGTTGTTGCAGGTAGCCCTTG: the sensor-assay potency score (higher = more potent) is -0.668.

As to TAGCCCTTGACTGAAACTGGGG, the sensor-assay potency score (higher = more potent) is -0.902.

In the case of TCTTAGACTGACATTGAGCCTG, the sensor-assay potency score (higher = more potent) was -0.234.

For the origin of these results see the OligoGym collection.
Also: reference of the scale not given here.
